# Experimental data published in PubChem BioAssay.
# Activity calls are given as the source filed them.
# Legend:
# [1] = test system: Human papillomavirus type 1a protein E7 (residues 44-93); assay: HPV1a E7 fragment binders on microarrays, primary screen, biochemical, small-molecule microarray, residues 44-93, 635 nm fluorescence (AID 1108); details: small-molecule microarray binding, fluorescence 635 nm; higher = more signal;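 further: E7 fragment applied at 1 µg/mL in TBST for 1 h at 4 C; score combines spot fluorescence with its signal to noise ratio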
# [2] = modulators of HCV replicon luciferase signal, primary screen, HCV replication inhibitor project, Huh7 cells, luciferase reporter (AID 1109); details: 48 h, higher = more signal;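 further: huh7 hepatoma cells harbouring a luciferase neomycin HCV replicon reporter; luciferase luminescence as measure of HCV replicon replication; test concentration not given here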
# [3] = target: Left-right determination factor 2 (Homo sapiens) (UniProt O00292); assay: LEFTY2 binders on small-molecule microarrays, primary screen, biochemical, small-molecule microarray, 635 nm fluorescence scan (AID 1110); details: LEFTY2 binding, higher = more signal
# Sequence of Left-right determination factor 2 (Homo sapiens) (O00292 whole entry, looked up): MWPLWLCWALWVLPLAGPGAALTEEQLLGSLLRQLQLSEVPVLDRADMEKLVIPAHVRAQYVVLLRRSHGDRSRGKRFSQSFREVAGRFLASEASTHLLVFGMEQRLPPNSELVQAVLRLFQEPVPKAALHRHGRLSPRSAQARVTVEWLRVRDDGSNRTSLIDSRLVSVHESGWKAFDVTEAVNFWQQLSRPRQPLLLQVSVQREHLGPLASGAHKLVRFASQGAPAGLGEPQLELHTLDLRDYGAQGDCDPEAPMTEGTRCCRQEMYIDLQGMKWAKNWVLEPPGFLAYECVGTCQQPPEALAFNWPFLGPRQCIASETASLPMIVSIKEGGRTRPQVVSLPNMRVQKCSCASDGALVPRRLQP
# [4] = target: Calmodulin-1 (Homo sapiens) (UniProt P0DP23); assay: CALM1 binders on microarrays, EGTA buffer, profiling panel, biochemical, small-molecule microarray, Cy5-labelled CALM1 (AID 1111); details: Cy5-CALM1 binding fluorescence, higher = more signal;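 further: labelled calmodulin applied in Tris saline Tween buffer holding calcium plus EGTA and DTT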
# [5] = target: Calmodulin-1 (Homo sapiens) (UniProt P0DP23); assay: calcium-bound CALM1 binders on microarrays, profiling panel, artefact control for SMM control-protein annotation, biochemical, small-molecule microarray, Cy5-labelled CALM1, plus calcium (AID 1112); details: Cy5-CALM1 binding fluorescence, higher = more signal;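 further: score merges spot fluorescence with signal to noise from triplicate slides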
# [6] = small-molecule microarray binders of probe aWnt5a, primary screen, biochemical, biotinylated probe, 635/667 nm fluorescence (AID 1113); details: higher = more signal;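 further: score merges 667 nm fluorescence intensity with signal-to-noise per printed feature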
# [7] = small-molecule microarray binders of probe aShh, primary screen, biochemical, biotinylated probe, 635/667 nm fluorescence (AID 1114); details: higher = more signal;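 further: probe is biotin-labelled aShh protein from a stem cell growth factor screen; measures binding of labelled protein to compounds printed on the slide; score merges feature fluorescence at 667 nm with signal-to-noise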
# [8] = small-molecule microarray binders of probe aNog, primary screen, biochemical, biotinylated probe, 635/667 nm fluorescence (AID 1115); details: higher = more signal;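 further: probe is biotinylated aNog protein used at 0.15 µg/mL for 1 h at 4 C; z-score combines 667 nm fluorescence of each spot with its signal to noise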
# [9] = target: Torsin-1A-interacting protein 1 (Homo sapiens) (UniProt Q5JTV8); assay: LAP1 binders from COS7 cell lysate, primary screen, small-molecule microarray, 635/667 nm fluorescence (AID 1116); details: COS7-hLAP1 lysate binding, 635 nm fluorescence, higher = more signal
# Sequence of Torsin-1A-interacting protein 1 (Homo sapiens) (Q5JTV8 whole entry, looked up): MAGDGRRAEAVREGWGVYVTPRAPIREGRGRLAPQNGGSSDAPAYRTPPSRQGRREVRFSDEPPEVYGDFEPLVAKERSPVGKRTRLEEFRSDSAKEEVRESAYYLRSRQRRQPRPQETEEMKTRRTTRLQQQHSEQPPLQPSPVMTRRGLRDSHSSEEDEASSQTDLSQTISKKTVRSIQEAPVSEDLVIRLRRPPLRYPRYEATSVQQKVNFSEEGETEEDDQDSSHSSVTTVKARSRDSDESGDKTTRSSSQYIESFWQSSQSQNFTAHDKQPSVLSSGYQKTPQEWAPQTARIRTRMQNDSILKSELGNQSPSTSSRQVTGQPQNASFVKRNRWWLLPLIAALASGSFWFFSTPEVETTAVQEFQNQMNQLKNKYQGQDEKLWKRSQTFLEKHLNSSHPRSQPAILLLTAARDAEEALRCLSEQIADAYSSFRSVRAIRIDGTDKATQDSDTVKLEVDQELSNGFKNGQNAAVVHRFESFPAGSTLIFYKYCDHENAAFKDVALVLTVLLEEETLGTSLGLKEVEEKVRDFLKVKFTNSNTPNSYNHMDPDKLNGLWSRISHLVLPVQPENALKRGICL
# [10] = target: Alpha-bungarotoxin (Bungarus multicinctus) (UniProt P60615); assay: alpha-bungarotoxin binders on microarray, profiling panel, artefact control for SMM control protein annotation, biochemical, small-molecule microarray, Alexa647 label, 635/667 nm fluorescence (AID 1117); details: alpha-BTX-A647 binding fluorescence, higher = more signal
# Sequence of Alpha-bungarotoxin (Bungarus multicinctus) (P60615 whole entry, looked up): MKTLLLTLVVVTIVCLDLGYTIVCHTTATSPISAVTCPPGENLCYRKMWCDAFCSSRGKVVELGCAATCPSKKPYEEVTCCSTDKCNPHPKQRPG
# Albumin (Bos taurus) = Albumin (Bos taurus) (UniProt P02769); assay: bovine serum albumin binders on microarray, profiling panel, artefact control for SMM control protein annotation, biochemical, small-molecule microarray, Alexa647 label, 635/667 nm fluorescence (AID 1118); details: BSA-A647 binding, fluorescence 635 nm, higher = more signal;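 further: score merges 667 nm emission intensity and signal-to-noise per printed compound spot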
# Sequence of Albumin (Bos taurus) (P02769 whole entry, looked up): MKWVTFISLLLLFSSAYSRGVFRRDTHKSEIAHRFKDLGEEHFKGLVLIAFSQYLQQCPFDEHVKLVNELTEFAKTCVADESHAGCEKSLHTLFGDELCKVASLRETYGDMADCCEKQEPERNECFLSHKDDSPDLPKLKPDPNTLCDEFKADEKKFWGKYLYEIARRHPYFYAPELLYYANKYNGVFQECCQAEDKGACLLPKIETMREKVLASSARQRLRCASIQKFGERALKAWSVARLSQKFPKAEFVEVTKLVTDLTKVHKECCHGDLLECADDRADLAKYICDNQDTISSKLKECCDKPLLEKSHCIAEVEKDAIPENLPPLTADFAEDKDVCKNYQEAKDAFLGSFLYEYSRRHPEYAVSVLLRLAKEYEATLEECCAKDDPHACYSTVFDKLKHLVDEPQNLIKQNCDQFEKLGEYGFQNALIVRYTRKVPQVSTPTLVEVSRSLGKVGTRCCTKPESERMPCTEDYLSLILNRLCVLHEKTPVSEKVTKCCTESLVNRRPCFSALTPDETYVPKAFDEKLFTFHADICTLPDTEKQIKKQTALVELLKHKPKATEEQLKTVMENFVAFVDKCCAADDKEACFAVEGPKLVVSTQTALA
# [11] = small-molecule microarray binders of probe aXIP, primary screen, biochemical, NeuroSMM set, 635/667 nm fluorescence (AID 1119); details: higher = more signal, called active from +8 up or from −8 down;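 further: probe is the protein aXip251-270 applied at 1 µg/mL to compound-printed slides; binding of probe to printed compounds measured as 667 nm fluorescence plus signal to noise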
# [12] = small-molecule binders of probe aNOTCH3, primary screen, biochemical, small-molecule microarray, 635/667 nm fluorescence (AID 1120); details: higher = more signal;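 further: probe is a biotin-tagged antibody raised against NOTCH3 rather than NOTCH3 protein; score merges spot fluorescence near 667 nm with spot signal to noise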
# [13] = small-molecule binders of probe aNOTCH2, primary screen, biochemical, small-molecule microarray, 635/667 nm fluorescence (AID 1121); details: higher = more signal;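 further: score merges feature fluorescence read at 667 nm with its signal to noise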
# [14] = target: Carbonic anhydrase 2 (Homo sapiens) (UniProt P00918); assay: CAII small-molecule binders, profiling panel, biochemical, small-molecule microarray, Alexa647-labelled CAII (AID 1122); details: CAII-A647 binding fluorescence, higher = more signal
# [15] = COS7 lysate on small-molecule microarray, probe aHis, 635 nm (AID 1123); details: COS7 cell lysate, fluorescence, higher = more signal;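 further: z-score combines 667nm fluorescence intensity with signal-to-noise per printed compound spot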
# [16] = compound binding in COS7 lysate, probe aLAP1, primary screen, cell lysate, small-molecule microarray (AID 1124); details: probe aLAP1, fluorescence, higher = more signal;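 further: lysate comes from COS7 cells expressing LAP1 and is applied at 0.3 µg/mL; score merges spot fluorescence near 667 nm with signal-to-noise over triplicate slides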
# Sam68 (KHDRBS1) = assay: Sam68 small-molecule binders, primary screen, biochemical, small-molecule microarray, 635 nm fluorescence (AID 1125); details: small-molecule microarray binding, higher = more signal;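 further: score merges 667 nm channel intensity with signal to noise over triplicate slides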
# [17] = test system: Chordin-like protein 2 (CHRDL2); assay: CHRDL2 small-molecule binders, primary screen, biochemical, small-molecule microarray, 635 nm fluorescence (AID 1126); details: small-molecule microarray binding, fluorescence 635 nm; higher = more signal;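 further: printed compound slides probed with Chrdl2 protein at 4 µg/mL for 1 h at 4 C; score merges 667 nm emission intensity with signal to noise over three replicate slides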
# [18] = target: Concanavalin-A (Canavalia ensiformis) (UniProt P02866); assay: ConA small-molecule binders, primary screen, artefact control for SMM control protein annotation, biochemical, small-molecule microarray, Alexa647 label, 635 nm (AID 1127); details: ConA-A647 binding fluorescence, higher = more signal;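 further: z combines 667 nm emission intensity with signal-to-noise across three replicate slides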
# Sequence of Concanavalin-A (Canavalia ensiformis) (P02866 whole entry, looked up): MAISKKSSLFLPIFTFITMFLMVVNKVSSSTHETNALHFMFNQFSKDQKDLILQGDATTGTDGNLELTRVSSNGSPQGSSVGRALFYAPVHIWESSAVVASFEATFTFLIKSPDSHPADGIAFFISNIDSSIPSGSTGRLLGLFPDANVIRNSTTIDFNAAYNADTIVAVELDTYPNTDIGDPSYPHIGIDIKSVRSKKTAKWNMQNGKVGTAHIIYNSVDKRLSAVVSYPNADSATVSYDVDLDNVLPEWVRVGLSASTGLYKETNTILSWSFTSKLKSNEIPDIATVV
Structure (SMILES),composite z-score [1],z-score [2],composite z-score [3],composite z-score [4],composite z-score [5],composite z-score [6],composite z-score [7],composite z-score [8],composite z-score [9],composite z-score [10],composite z-score (Albumin (Bos taurus)),composite Z-score [11],composite z-score [12],composite z-score [13],composite z-score [14],composite z-score [15],composite z-score [16],composite z-score (Sam68 (KHDRBS1)),composite z-score [17],composite z-score [18]
CN1C(=O)C2C=CC(C(O)c3c(F)cccc3Cl)N(Nc3ccccc3)C2C1=O (stereo not given),1.19,-0.659,-0.445,1.45,0.496,-0.0276,0.432,0.707,0.0127,0.904,0.956,-0.263 (inactive),0.291,0.0177,0.396,2.84,0.73,0.895,0.298,1.18
COc1ccc([Si](C)(C)[C@H]2[C@H](CC(=O)N3Cc4ccccc4C[C@H]3CO)O[C@@]3(C(=O)N(Cc4cccc(N5CCCCC5=O)c4)c4ccccc43)[C@@H]2C)cc1,0.551,-3.77,0.983,-0.226,-0.48,-0.043,-0.0553,-0.0206,0.547,0.244,0.26,0.424 (inactive),-0.0044,-0.14,0.498,0.951,0.0263,0.724,1.19,1.05
O=C(O)[C@]1(Cc2ccccc2)N=C(c2ccc(OCCCO)cc2)O[C@@H]1c1ccccc1,-0.218,0.398,-0.539,-0.201,0.206,-0.128,0.0893,0.306,-0.499,-0.905,0.424,-0.191 (inactive),-0.122,-0.14,0.837,0.689,-0.278,-1.24,-1.65,0.0277
NCCCCCNC(=O)[C@@H]1C[C@@H]2C(=O)N[C@@H](CCCCN)C(=O)N2[C@@H]1c1cccc(OCCO)c1,0.309,0.731,0.599,-0.804,-0.262,0.0921,0.241,0.628,1.97,-0.066,0.104,0.416 (inactive),-0.0168,-0.0637,-0.153,0.043,1.55,0.668,1.18,-0.0079
NC(=O)NCC#Cc1ccc2c(c1)[C@]1(C(=O)N2)[C@H](C(=O)Nc2nc3ccccc3s2)[C@H]2C(=O)O[C@H](c3ccccc3)[C@H](c3ccccc3)N2[C@@H]1c1ccc(O)cc1,0.944,-0.797,0.215,1.29,0.414,-0.0445,-0.0243,0.23,0.187,1.64,-0.0229,0.157 (inactive),0.114,0.103,0.0856,-0.482,0.274,0.846,0.402,1.07
O=C1OCC=C[C@H]2OC34C=CCN(Cn5nnc6ccccc65)C(=O)[C@H]3N(CCCCCCO)C(=O)[C@@H]4[C@@H]12 (stereo not given in full),-0.0554,-0.113,-1.14,-0.129,-0.004,-0.152,-0.16,0.162,3.14,-0.608,-1.02,0.648 (inactive),-0.165,-0.126,0.904,0.718,0.79,0.0126,-0.743,-1.01
O=C1NCC(=O)N2[C@@H]1C[C@@H](C(=O)O)[C@H]2c1ccc(O)cc1,1.4,2.63,0.834,0.458,-0.451,-0.0758,0.123,-0.36,-0.0956,0.707,-0.575,-0.0127 (inactive),0.0397,-0.14,0.165,2.25,0.0452,1.31,1.48,1.07
COc1cc(OC)c(C(O)C2C=CC3C(=O)N(c4ccccc4)C(=O)C3N2Nc2ccc(C#N)cc2)cc1Br (stereo not given),1.36,-0.519,0.0166,2.19,0.992,0.471,0.196,0.81,2.18,2.42,1.01,1.5 (inactive),0.334,0.401,0.849,2.49,1.41,1.15,0.355,1.04
COCCCNC(=O)[C@@H]1c2ccccc2C(=O)N(Cc2ccccc2C(F)(F)F)[C@H]1c1ccc(CO)cc1,0.367,-0.469,-0.431,-0.119,0.423,-0.152,-0.266,0.265,0.612,-0.295,-1.34,-0.0662 (inactive),-0.186,-0.131,0.389,1.19,0.216,0.433,-0.781,-0.264
CC(C)(C)OC(=O)CC[C@]1(C(=O)NCCN2CCOCC2)N=C(c2ccc(OCCCO)cc2)O[C@H]1c1ccccc1N=[N+]=[N-],0.775,1.08,0.245,1.3,0.374,0.0229,0.0214,1.73,1.7,1.04,0.942,0.489 (inactive),0.286,0.0684,0.82,3.05,1.22,1.31,0.186,0.373
C=CCC(OC(C)=O)[C@@H]1[C@@H](N(Cc2cc3ccccc3o2)C(=O)c2ccc(C)cc2)c2cc(OCCCO)ccc2N1C(=O)Cc1ccc2ccccc2c1 (stereo not given in full),-0.494,-0.185,0.081,-0.0956,-0.147,0.103,-0.13,-0.322,0.102,-0.319,0.324,0.0991 (inactive),0.0311,-0.0077,-0.138,0.0465,-0.057,-0.366,0.208,-1.56
CC(C)C(O)C1C=CC2C(=O)N(C)C(=O)C2N1N(c1ccccc1)c1ccccc1 (stereo not given),-0.192,0.865,0.0172,0.107,0.368,-0.0165,0.14,0.603,0.251,0.218,0.736,0.491 (inactive),-0.047,-0.0482,0.697,0.986,-0.37,-0.797,-1.17,-0.847
